Assay results from PubChem BioAssay AID1508600 (Functional Genomics Laboratory (NCATS/FGL), 2020).
About 3,700 (7%) of roughly 53,000 sequences were called active. Shown is part of a subset that was picked to be rich in actives. Unmarked numbers belong to inactive results.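 How the source made its calls: active means gene knockdowns whose robust z-score for IL-1 alpha signal is at least 2 or at most -2, so actives lie on both sides; inactive means the rest.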

assay: Components of the Cytosolic LPS Sensing Pathway: Gene Identification via Genome-wide siRNA Screen; conditions: RAW264.7 macrophages, IL-1a HTRF, actives lie on both sides, screened at 100 nM (by protocol), cells primed 5 h with Pam3CSK4 first;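 further: robust z of the log signal after scaling to non-targeting control siRNA wells of the plate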
Procedure, shortened: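 Knockdown: 100 nM siRNA, 48h, RAW264.7. Stimulation: Pam3CSK4 5 h, then LipidA via TransIT-TKO 24 h. Output: supernatant IL-1a HTRF, negative-control-normalized, log robust z-score; viability by CellTiter-Glo.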

| Sequence | z-score |
| --- | --- |
| CCCGUAACCAUUUACUGGUTT against Tyro3 | 0.85 |
| GGAAGUGGACCAUUUCUUUTT against Olfr1359 | 0.719 |
| CACUGCUGUAAUCCCUAUGTT against Olfr1002 | 0.4 |
| GGAAAGCAGGACAAAAGGCTT against Mettl18 | 0.346 |
| GGAUCUGACACACAUGAUCTT against Med16 | 2.3 (active) |
| CCUUCAGUGCUGUAGUGUATT against Rasl10b | 0.37 |
| GGUCACCUCAAUAAACUCUTT against Myl7 | 0.228 |
| GGAAUUAAAAGAGCUGGGCTT against Selenon | 0.697 |
| GGUCAUCCGAGAUUUCACCTT against Elavl3 | -0.944 |
| GGACUUCUUCACCAUCUGGTT against Lcat | -1.3 |
| GCAAGUAGCAUCUCUGAUUTT against Nfs1 | 1.03 |
| GCUGGCCAAACUUGACAGUTT against Wwc1 | 2.05 (active) |
| GGCCUACCUUACCCUAAGATT against Adam32 | 0.513 |
| GCAAAUGUCUCGGAAAGAATT against Cdk11b | -2.18 (active) |
| GGUUAGAGGAAAGGUUUAUTT against Htr1f | 5.07 (active) |
| GGGUCACCCAUUAUUUUAUTT against Phyhip | -0.899 |
| GGAUUUCUCGGAAGUCGAGTT against Cd3e | 0.517 |
| GCGACAACUUAAAGACCGGTT against Cand2 | 0.0878 |
| GGGAAUGACUCCACAUUGCTT against Limd1 | 2.01 (active) |
| GGGAAUCUGAUGAAGAUGGTT against Grin3b | -1.56 |
| GGCAUGGCUGGCAAAAACATT against Ppp1r15a | -1.85 |
| GGGAUGUUCUUCAAUCCUGTT against Hecw2 | 0.0154 |

| Sequence | z-score |
| --- | --- |
| GUUUCCUUGUGCUAAUGUUTT against Olfr1199 | 1.15 |
| CCUAUGUAUCUCAUCGCUGTT against Sox11 | 0.819 |
| GGAGACCCUGGUGAGAAGATT against Emid1 | 0.26 |
| GAUUAGCAUCCAUGAACACTT against Tcl1b2 | 2.16 (active) |
| CCAUCCAUAUGAACUAUGATT against Slc30a4 | -1.5 |
| GCAGUCAUGGGUUCUUAAGTT against Gng3 | 0.109 |
| GGAAAAUUCAGUUUAAUCCTT against Glt8d1 | 0.438 |
| GCAUAUGCUUUUACAACACTT against Zfp280c | 0.252 |
| GGCCCAGCAAAAAAAGAAGTT against Usp46 | -0.397 |
| CCAGAUGACAAUGAGUCAGTT against Ss18 | -0.197 |
| GGCAAUGAUGAUCUCCUCUTT against Htra3 | 0.434 |
| GGAAAACCAACAAAGCAAATT against Pde10a | -0.692 |
| GGUUGGUGAACUUGGAGGUTT against Hspa1a | 1.41 |
| GCAUUGUUUUUCUAUUCAGTT against Cfhr1 | 0.531 |
| CCUUCUAGUGCAUCAGUGGTT against Olfr890 | -0.508 |
| GCCUAUUCUAUCGAUAACCTT against Cdh23 | 0.801 |
| GGGCUUCAGAAAAUCCAGGTT against Dclre1a | -0.447 |
| GGGAAAGACUGGAAAUCUUTT against Tmod3 | 0.515 |
| GGAAAAAGCCUAACUAUGATT against Ccnl1 | -0.7 |
| CCGCCUAAAUGACUUGACATT against Fbxw14 | -1.1 |
| CCGUGUGGUCUGAUAAAAGTT against Fbxl8 | -0.714 |
| GCGGAAUUGGAAAAUGCCGTT against Hbs1l | 0.283 |

| Sequence | z-score |
| --- | --- |
| GGAAAAGAAGACAUUUCUCTT against Osbpl8 | -0.565 |
| GGUGUCCGUAAAUGGAGUGTT against A430033K04Rik | 0.809 |
| GGCAUGAAUAUGCAUUUAGTT against Arrdc3 | -3.65 (active) |
| GGUUAUAGCUUCAAUAGCUTT against Bphl | -0.61 |
| GGAAAAGGUGACCUGUCUCTT against Slc44a1 | -1.77 |
| GGGUACAAAACUUGAACUUTT against Gins3 | 2.84 (active) |
| GGAUGCUCAUGGACCUUUGTT against Olfr1122 | 0.931 |
| GGAAUCUGCUAUGCUUAAATT against Rdh16f2 | -1.84 |
| GGUUAUUCUGGUACAGGUUTT against Fndc3a | 0.191 |
| GGAGAUUGUUAUGCAAAAATT against Dnah5 | 0.178 |
| GGACGGCAGAAAGCAUUUATT against Olfr317 | 0.693 |
| GGAGUUUGAAGACUUUUUGTT against Pstpip2 | 0.24 |
| GGAAGUCUAGGUAAAAAAGTT against Samsn1 | -0.994 |
| GGGUAGGGCAGUCUACUUATT against F2r | -0.407 |
| GGGCGUAGAAACAGCAACUTT against Ushbp1 | -2.14 (active) |
| CCAUGACUACAACACAUACTT against Ndufv3 | -3.07 (active) |
| GCGAUCACUUUUCAAGUUUTT against Rnf139 | 0.0177 |
| GGUGCUUUCUGGAUGAAGATT against Akirin1 | -0.282 |
| GGACAACGUGCUCAUUAGUTT against Zfp709 | 0.0713 |
| GGUGUCUGACUUUAAGAAGTT against Foxred1 | -0.247 |
| CCAUAAUUCAGCUAGACCUTT against Axin1 | 0.201 |
| GGAAGGUUUCGCUUUGAAUTT against Tarm1 | -0.469 |

| Sequence | z-score |
| --- | --- |
| GGAGCUUUCAGCUAAGACATT against Rassf4 | 0.671 |
| GGGUAAACUGUGGAGAAAUTT against Fam214b | -0.833 |
| GCGUAGAAGACACUUAUAGTT against Zc3h14 | 1.47 |
| GGUCUACUGGCGUAAUUACTT against Vsig4 | -0.365 |
| GCAUUGGUGUUUAGUUGGUTT against Gdf2 | 1.11 |
| GGAGAAGUCAUGAAACAAATT against Prkn | 0.349 |
| GGAGAAAUUUCUGAGAAGATT against Slc51a | -1.24 |
| CCCUCUCUUUGGAUACACATT against Tenm4 | -2.98 (active) |
| GGUCUUCUACAACUCGGAATT against Sgpp1 | -0.146 |
| GGGCAAACCCAAGACCUUATT against Sgms2 | -0.0749 |
| GGUCAUCUUACAGUUUAAATT against Smap2 | 0.593 |
| GUUUAACUACAACAAUGAGTT against Dcpp1 | 1.23 |
| GCUCUGAUCAUUUGACUUGTT against Ovca2 | 0.128 |
| CCUGUGGAUCCAUUUGUUCTT against Tex15 | -2.25 (active) |
| GGAAAGGUCAAGAGAAUUUTT against Strn3 | -1.16 |
| GGCUAAAGACCAGUAUUUGTT against Cdh7 | 2.47 (active) |
| GCACGAAGAACCACACAAGTT against Sp110 | 2.37 (active) |
| GCACUGGAAUGUCAUCUCGTT against Casp3 | 2.9 (active) |
| GGUGAAAAGAGAUUUGAAUTT against Sp4 | 0.587 |
| GGCACAAGCAGGAGAUAAATT against Serpinb2 | 2.05 (active) |
| GCGAUUAAGUCUGAAUUGUTT against Cd93 | 0.425 |
| GGUCGUCGUGAGAUCUUAUTT against Prlhr | -0.342 |

| Sequence | z-score |
| --- | --- |
| GGAAGUCCAUCAGCUUUAUTT against Wdr78 | 2.29 (active) |
| GCGAGACUAUCAAAUCUAUTT against Gabra4 | 0.948 |
| GCGUGUUGUGAUGUCACCUTT against Cisd1 | -0.0193 |
| GCCUAAAGCUUUUCUACAATT against Mlph | 0.161 |
| GGAGUGCAUGACUCAGCUUTT against Olfr926 | -1.54 |
| GCCAAUAAUUGUCACACAUTT against Adgrg3 | 1.94 |
| CGUGAACAGCUUUAAGGUGTT against Usp27x | 1.34 |
| GGGCUUAUUCUGUUAAUAGTT against Mttp | -0.215 |
| GGACAGCUUGUAAAUUGCCTT against Mup21 | -2.05 (active) |
| CCUGAUCUUGCACUCGAUGTT against Tbx6 | 0.422 |
| CGUGGACUUAAUAUUUCAGTT against Btbd7 | 0.685 |
| CCUACGUGAACAUGACGGUTT against Agfg1 | 0.096 |
| GGCGUGAAAAUAGGAGAAUTT against Extl2 | -1.77 |
| CCUGUCGUUUAACCCUGUCTT against Fis1 | -0.96 |
| GAAAACUCAAACAGCAUAUTT against Vmn1r216 | 0.833 |
| GCAUGUUUUACAGUGUUCATT against Rxfp1 | 2.7 (active) |
| GGAAUGAUUUUUGUUUGCUTT against Sf3b3 | -1.6 |
| CCCUAAUGAAUGGUCUCAUTT against Tmem74 | -0.176 |
| GGGACUUUGUAAACAGUUUTT against Eci2 | 1.61 |
| GGCAGUUUCUUCUUCCAAATT against H1f1 | 2.89 (active) |
